Screens as filed in PubChem BioAssay.
Shown are actives, neighbours in structure and some others; about 10% of the full set was active somewhere.
PNC inhibitor = blocks assembly of the perinucleolar compartment; PC3M PTB-GFP, PNC prevalence imaging, 16 h; hits give low values; activity change (PNC), negative = inhibition, % at 10 µM; actives 3.1% (n = 140,000); AID 2417;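 active = readout at or below -70, meaning at least 70% loss of cells showing the perinucleolar compartment, a nuclear body marking cancer cells; inconclusive = readout between -30 and a set limit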
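Compounds are pinned in duplicate onto adhered PC3M cells stably expressing GFP-tagged PTB and incubated 16 h at 37 C. Cells are then fixed, nuclei stained with Hoechst, and PNC-positive cells counted.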
12-hLO inh = 12-hLO (ALOX12) enzyme inhibition. P18054. purified 12-hLO, xylenol orange hydroperoxide absorbance. Potency, µM (highest dose often 57.1 µM), actives largely listed as inhibitors. actives 0.12% (n = 150,000). AID 1452; note: nearly all actives have a fitted effect of over 55% in size
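150 nM 12hLO, 25 mM Hepes pH 7.0 + 0.01% Triton X-100; cpd preinc 15 min RT; 40 uM arachidonic acid, 30 min RT; Fe-XO 30 min; A573/A405 ratio as read-out.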
HPGD inh = inhibitors of human 15-hydroxyprostaglandin dehydrogenase (HPGD) | actives 4.3% (n = 150,000) | Potency, µM, hits mostly inhibitors | P15428 | AID 894 | purified HPGD, NADH fluorescence kinetic, PGE2 substrate; active = well fitted inhibition curve with a large enough effect, not every such curve was filed as active; inconclusive = small, poorly fitted or top-dose-only effect, or another doubt; inactive = no such curve, though single readings can be large or run the other way
Target sequence (P15428 whole entry, looked up): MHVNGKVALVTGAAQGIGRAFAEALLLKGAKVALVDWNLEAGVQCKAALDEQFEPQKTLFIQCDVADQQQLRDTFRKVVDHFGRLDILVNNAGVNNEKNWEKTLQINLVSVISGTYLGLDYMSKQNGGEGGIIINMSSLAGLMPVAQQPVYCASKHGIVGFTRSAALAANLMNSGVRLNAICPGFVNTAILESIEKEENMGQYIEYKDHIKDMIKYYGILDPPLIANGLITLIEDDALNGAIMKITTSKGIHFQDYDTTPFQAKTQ
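NADH formation kinetics: reaction with 30 uM PGE2 and 1 mM NAD+ (final), 20 nM enzyme, Tris-HCl pH 8 with Tween 20, after 15 min compound preincubation at room temperature. Fluorescence change, last versus first of five reads.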
GLA inh pH 4.5 = alpha-galactosidase A (human) inhibition, pH 4.5 | activity change, negative = inhibition, % at 105 µM | 230,000 tested, under 10 active | AID 1467 | purified enzyme, 4-MU-alpha-Gal fluorescence, pH 4.5 | P06280
Target sequence (P06280 whole entry, looked up): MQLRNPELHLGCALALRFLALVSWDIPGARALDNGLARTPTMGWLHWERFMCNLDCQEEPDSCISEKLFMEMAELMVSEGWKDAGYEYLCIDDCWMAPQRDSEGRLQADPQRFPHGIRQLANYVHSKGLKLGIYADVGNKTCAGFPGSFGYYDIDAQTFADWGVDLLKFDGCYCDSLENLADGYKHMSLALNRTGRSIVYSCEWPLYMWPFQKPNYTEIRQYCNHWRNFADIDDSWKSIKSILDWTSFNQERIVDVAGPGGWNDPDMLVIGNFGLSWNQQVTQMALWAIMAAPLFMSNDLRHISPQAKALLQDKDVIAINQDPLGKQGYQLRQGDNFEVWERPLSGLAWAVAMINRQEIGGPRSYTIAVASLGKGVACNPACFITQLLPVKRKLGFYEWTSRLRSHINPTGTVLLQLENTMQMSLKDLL
aGal spleen mod = inhibitors or activators of human alpha-galactosidase in spleen homogenate. actives 0.008% (n = 240,000). Potency, µM (titrated, usually from 80 µM), usual class: inhibitors. human spleen homogenate, 4MU-alpha-Gal fluorescence, 40 min
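Human spleen homogenate (1 ug) was the enzyme source, with 4-methylumbelliferyl-alpha-D-galactopyranoside (1 mM final) in pH 5.0 citrate buffer with 0.01% Tween-20. Compounds were titrated; after 40 min at 37C, NaOH/glycine stop, 4-MU fluorescence read; AC50 from Hill fits.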
ALDH1A1 inh = blocks purified human ALDH1A1 activity. actives 7.3% (n = 220,000). AID 1030. Purified ALDH1A1, NADH fluorescence, propionaldehyde substrate. Potency, µM (highest dose often 75.3 µM), actives largely listed as inhibitors; active = well fitted inhibition curve with a large enough effect, not every such curve was filed as active; inconclusive = small, poorly fitted or top-dose-only effect, or another doubt; inactive = no such curve, though single readings can be large or run the other way
Each line names hits and unclear results; the compound was inactive in the other large screens. Unless noted, calls come from the whole dose curve; as a rule, active = well fitted curve in the direction sought with a large enough effect; inconclusive = small, poorly fitted or top-dose-only effect, or another doubt; inactive = no such curve, though single readings can be large; an effect the other way counts as inactive or inconclusive.

Cc1ccoc1C(=O)NCCNc1ccc(Cl)cc1[N+](=O)[O-]	none
O=C(Cc1ccc(S(=O)(=O)N2CCCC2)s1)Nc1nc2c(s1)CCCC2	ALDH1A1 inh 10µM
COc1ccccc1CNc1cc(-c2ccc(C(=O)N(C)C)cc2)ncn1	none (no result: PNC inhibitor, 12-hLO inh, HPGD inh, GLA inh pH 4.5)
O=C(C1COc2ccccc2O1)N1CCOCC1 (centres undefined)	PNC inhibitor inconclusive
CCCC/C=C/C(NC(=O)CCc1ccccc1)c1ccccc1 (centres undefined)	PNC inhibitor -119
COc1ccc(C(=O)Nc2ccc(N3CCCC3)cc2)cc1	ALDH1A1 inh inconclusive
CCN(CC)c1ccc(NC(=O)CCS(=O)(=O)c2cccc3nsnc23)c(C)c1	ALDH1A1 inh 28.2µM (no result: PNC inhibitor, 12-hLO inh, HPGD inh)
Cc1n[nH]c(=S)n1/N=C/c1ccccc1OCc1ccc(Cl)cc1	PNC inhibitor inconclusive, HPGD inh 10µM
CN(CCO)C(=O)CCC(=O)Nc1ccc(S(N)(=O)=O)cc1	PNC inhibitor -126.9
Cc1cccc(-n2c(Cn3nc(C)c([N+](=O)[O-])c3C)n[nH]c2=S)c1	ALDH1A1 inh 25µM
Cc1ccc(Cn2c(CN(C)Cc3ccccc3)nc3c2c(=O)n(C)c(=O)n3C)cc1	ALDH1A1 inh 7.1µM
COc1cccc(C(C(=O)NCC2CCCO2)N(CC2CCCO2)C(=O)CN2C(=O)c3ccccc3S2(=O)=O)c1 (centres undefined)	ALDH1A1 inh 14µM (no result: PNC inhibitor, 12-hLO inh, HPGD inh)
C#CCOCCCC(=O)O	none (no result: PNC inhibitor, GLA inh pH 4.5, aGal spleen mod)
Cc1ccc(NS(=O)(=O)c2ccc(C)c(C(=O)N3CCN(C)CC3)c2)cc1	none
Cn1c(NC(=O)COc2ccccc2)cc(=O)n(C)c1=O	ALDH1A1 inh 25µM
CC(C)CNS(=O)(=O)c1ccc(CCC(=O)NCc2ccncc2)cc1	none (no result: PNC inhibitor, 12-hLO inh, HPGD inh)
CSc1nnc2ccc(-c3ccccn3)nn12	none (no result: PNC inhibitor, 12-hLO inh, HPGD inh)
Cc1ccc(-c2c(C3C4C=CCCC4(C)C(=O)N3Cc3ccccc3)ccc3ccccc23)cc1 (centres undefined)	none (no result: PNC inhibitor, 12-hLO inh, HPGD inh, GLA inh pH 4.5, ALDH1A1 inh)
Cc1ccc(N/C=C/C(=O)c2ccc(C)cc2)cc1	12-hLO inh 2µM, ALDH1A1 inh inconclusive
CCOC(=O)c1ccc(NC(=O)Nc2ccc(S(N)(=O)=O)cc2)cc1	PNC inhibitor -122.4
Cc1ccc(SCCNC(=S)Nc2ccccc2)cc1	12-hLO inh inconclusive
Cn1cnnc1SCC(=O)Nc1ccc2nc(SCc3ccccc3F)sc2c1	ALDH1A1 inh 12.6µM
NNC(=O)c1ccc(COc2ccccc2)cc1	ALDH1A1 inh 2.24µM
CCn1c(SCc2nc3sc(C(=O)O)c(C)c3c(=O)[nH]2)nnc1-c1ccc(Cl)cc1	ALDH1A1 inh 14µM (no result: PNC inhibitor, 12-hLO inh, HPGD inh)
CCOc1ccc2nc(SCCNS(=O)(=O)c3ccccc3)sc2c1	PNC inhibitor -113.0
CCOc1ccc(OCCCCOc2ccccc2C(C)=O)cc1	none
Oc1ccc(N2CCN(C(c3cccs3)c3nnnn3CCc3ccccc3)CC2)cc1 (centres undefined)	ALDH1A1 inh 25µM
COc1ccccc1C(=O)C1Nc2ccccc2-c2nnc(SC)nc2O1 (centres undefined)	PNC inhibitor -103.7, ALDH1A1 inh 22.4µM
O=C(CCCOc1ccc(Cl)cc1Cl)N1CCc2ccccc2C1	HPGD inh 2.5µM
C(=N\N1CCOCC1)/c1cccs1	none
NC(=O)c1ccc(NC(=O)COC(=O)c2ccc3c(c2)OCCO3)cc1	none (no result: PNC inhibitor, 12-hLO inh, HPGD inh, ALDH1A1 inh)
O=C(Nc1ccc(-c2cn3ccsc3n2)cc1)C1COc2ccccc2O1 (centres undefined)	PNC inhibitor -94.5
CCOc1cc([N+](=O)[O-])cc(/C=C2/NC(=O)N(Cc3ccccc3F)C2=O)c1O	ALDH1A1 inh 2.2µM (no result: PNC inhibitor, 12-hLO inh, HPGD inh)
O=C(O)/C(Cc1ccc([N+](=O)[O-])cc1)=N/O	none (no result: PNC inhibitor, GLA inh pH 4.5, aGal spleen mod)
CC1CC(C)CN(S(=O)(=O)c2ccc(NC(=O)C3COc4ccccc4O3)cc2)C1 (centres undefined)	PNC inhibitor -121.7
CCOC(=O)c1c(C)[nH]c(C(=O)CSc2nccc(C)n2)c1C	ALDH1A1 inh inconclusive
CC1CCCCN1C(=O)c1cc(F)c(F)cc1Cl (centres undefined)	PNC inhibitor inconclusive, HPGD inh 20µM
O=C1C=CC(=O)C(C2=C3C(=O)N(CCc4ccccc4)CC(=O)N3CCC2)=C1	HPGD inh 1.58µM, ALDH1A1 inh 2.24µM
CC[C@H](C)[C@H](N)C(=O)N[C@H]1CCC(=O)NCC(C(=O)N[C@@H](Cc2ccc(O)cc2)C(=O)N[C@@H](CCCNC(=N)N)C(=O)N[C@@H](CC(C)C)C(=O)N[C@@H](CCCNC(=N)N)C(=O)N[C@@H](Cc2ccc(O)cc2)C(N)=O)NC(=O)[C@@H]2CCCN2C(=O)[C@@H](NC(=O)[C@@H](N)[C@@H](C)CC)CCC(=O)NCC(C(=O)N[C@@H](Cc2ccc(O)cc2)C(=O)N[C@@H](CCCNC(=N)N)C(=O)N[C@@H](CC(C)C)C(=O)N[C@@H](CCCNC(=N)N)C(=O)N[C@@H](Cc2ccc(O)cc2)C(N)=O)NC(=O)[C@@H]2CCCN2C1=O (some centres undefined)	none (no result: PNC inhibitor, 12-hLO inh, HPGD inh, GLA inh pH 4.5, ALDH1A1 inh)
Cc1c(C(=O)NCCc2ccccc2)oc2ccc(S(=O)(=O)N3CCC4(CC3)OCCO4)cc12	ALDH1A1 inh inconclusive
CC(C)(C)n1nnnc1CN1CCC(NC(=O)NC2CCCCC2)CC1	none
N#CCCn1cc(C(=O)Nc2ccc([N+](=O)[O-])cc2)c(-c2cccs2)n1	ALDH1A1 inh 22µM
COC(=O)C(NC(=O)c1ccc(C)cc1)(Nc1cccc(C)n1)C(F)(F)F (centres undefined)	PNC inhibitor -100
CCOC(=O)C1=C(CSc2nc(C)cc(C)c2C#N)OC(N)=C(C#N)C1c1cccs1 (centres undefined)	PNC inhibitor inconclusive, ALDH1A1 inh 14µM
O=C1c2ccccc2S(=O)(=O)N1CC1CC(c2ccccc2Cl)=NO1 (centres undefined)	HPGD inh 14µM, ALDH1A1 inh 13µM
